# Measurements published in PubChem BioAssay (NCATS).
# A number with no mark means an inactive call. Results filed as inconclusive are left out. Entries that show only a call come without a potency. Activity calls are given as the source filed them. Unless noted, calls follow the shape of the dose curve; as a rule, active = well fitted curve in the direction sought with a large enough effect; inconclusive = small, poorly fitted or top-dose-only effect, or another doubt; inactive = no such curve, though single readings can be large; an effect the other way counts as inactive or inconclusive. Numbered stars: 1 amine (or outer) side, 2 acyl side, 3 side chain; on linkers, the order of the positions; unused ones are H or OH. Bridge positions count the residues as written; N and C are the ends. Square brackets hold non-standard residues; d marks the D form. Peptide text beside a SMILES is read from it. I, II: the chains in the order shown. Actinocin(9to1) = Cc1c2oc3c(C)ccc(C(=O)[*:1])c3nc-2c(C(=O)[*:2])c(N)c1=O; NMeV = CN[C@H](C(=O)O)C(C)C; Sar = CNCC(=O)O
# Key:
# [1] = Cell Viability - LYMP2-001 (AID 921);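 also: cells exposed to compound for 24 h at 37 °C; nearly all actives have a fitted effect of over 70% in size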; also: potency is read from the fitted curve at half-maximal effect
# Summary of the method: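 Steps: seed 2500 lymphoblastoid cells/well; 5 hr, 37 C; add compound; 24 hr, 37 C; CellTiter-Glo reagent, 30 min room temperature; read luminescence. Concentration-response modeled by Hill equation for AC50.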
# [2] = Confirmation and Secondary Assay for Modulators of Hemoglobin Beta Chain Splicing at IVS2 705 locus (AID 930);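 also: HeLa cells stably expressing the EGFP-705 splicing reporter; GFP fluorescence per well restored by corrected splicing of the IVS2-705 intron in EGFP; series mostly up to about 46 µM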
# Summary of the method: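 HeLa IVS2-705 EGFP reporter cells, 500/well, compound 2 d at 37C; correct splicing yields fluorescent EGFP. Control: 500 nM antisense PNA. Read-out: total peak GFP intensity.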
# [3] = MultiTox-Fluor Cytotoxicity Assay - LYMP1-001 - Dead Cells (AID 946); also: potency is read from the fitted curve at half-maximal effect
# Summary of the method: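 In this qHTS, 15 uM tetraoctylammonium bromide defined 100% and DMSO defined basal activity. Lymphoblastoid cells (LYMP1-001, 2500 per well) received compound for 16 hr at 37 C before a fluorogenic dead-cell substrate readout at 485/520 nm.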
# [4] = MultiTox-Fluor Cytotoxicity Assay - LYMP1-002 - Live Cells (AID 955);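 also: cells exposed to compound for 16 hours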; also: potency is read from the fitted curve at half-maximal effect
# Summary of the method: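 Cells were seeded at 2500 per well and incubated 5 hr. Compounds were then added for 16 hr at 37 C, followed by MultiTox-Fluor reagent for 60 min at room temperature and fluorescence reading of viable-cell protease signal.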
# [5] = MultiTox-Fluor Cytotoxicity Assay - LYMP1-002 - Dead Cells (AID 960); also: nearly all actives have a fitted effect of over 60% in size; also: potency is read from the fitted curve at half-maximal effect
# Summary of the method: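 Cells were plated, rested 5 hr, then treated with compound dilution series for 16 hr at 37 C. After adding substrate reagent and 60 min at room temperature, dead-cell protease fluorescence gave concentration-response curves fitted by the Hill equation.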
# [6] = MultiTox-Fluor Cytotoxicity Assay - LYMP1-003 - Dead Cells (AID 961);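 also: cells exposed to compound for 16 h at 37 °C; nearly all actives have a fitted effect of over 70% in size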; also: potency is read from the fitted curve at half-maximal effect
# Summary of the method: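 Acute toxicity is scored as increased dead-cell protease activity in human lymphoblastoid LYMP1-003 cells after 16 h compound exposure in complete culture medium. Activity is normalized to DMSO basal and 15 uM tetraoctylammonium bromide as full response.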
# [7] = MultiTox-Fluor Cytotoxicity Assay - LYMP1-003 - Live Cells (AID 962);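 also: cells exposed to compound for 16 hours at 37 °C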; also: potency is read from the fitted curve at half-maximal effect
# Summary of the method: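 Acute cytotoxicity is scored as a drop in live-cell protease activity in human lymphoblastoid LYMP1-003 cells after 16 hr compound exposure at 37 C. AC50 values come from Hill-equation modelling of concentration-response data.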
# [8] = Cell Viability - LYMP1-003 - Assay at 24 hr (AID 963); also: potency is read from the fitted curve at half-maximal effect
# Summary of the method: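 Cytotoxicity is scored as a concentration-dependent fall in ATP-linked luciferase signal in human lymphoblastoid LYMP1-003 cells treated 24 hr at 37 C in complete culture medium.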
# [9] = Cell Viability - LYMP1-003 - Assay at 40 hr (AID 964); also: nearly all actives have a fitted effect of over 60% in size; also: potency is read from the fitted curve at half-maximal effect
# Summary of the method: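 Luminescent ATP signal (CellTiter-Glo) served as the viability read-out after 40 hr compound treatment of human lymphoblastoid LYMP1-003 cells at 37 C. Decreases in ATP were fitted with the Hill equation to give AC50.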
# [10] = Cell Viability - LYMP2-003 (AID 965);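 also: cells exposed to compounds for 24 h before reading; nearly all actives have a fitted effect of over 50% in size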; also: potency is read from the fitted curve at half-maximal effect
# Summary of the method: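 Seed 2500 lymphoblastoid cells/well; incubate 5 hr, 37 C; add compounds; incubate 24 hr, 37 C; add CellTiter-Glo, 30 min RT; read luminescence. AC50 from Hill fit.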
# [11] = MultiTox-Fluor Cytotoxicity Assay - LYMP1-001 - Live Cells (AID 947); also: potency is read from the fitted curve at half-maximal effect
# [12] = qHTS Assay for Identification of Small Molecule Agonists for Hypoxia Response Element Signaling Pathway (AID 914; active = well fitted activation curve with a large enough effect in the signal ratio, with a control signal flat, not every such curve was filed as active; the % refers to the signal ratio); details: ME-180 (cervical carcinoma) HRE-bla reporter, beta-lactamase ratio, CoCl2, 17 h; active compounds read high
# Summary of the method: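 HRE-bla ME-180 assay for agonist-like enhancement of an EC50 CoCl2 stimulus: 17 h at 37 degrees Celsius, CCF4 for 2.5 h, ratiometric 460/530 nm signal converted to %Activity and fitted to AC50.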
# [13] = molecular target: Muscarinic acetylcholine receptor M1 (Rattus norvegicus) (UniProt P08482); assay: qHTS Assay for Antagonists of Acetylcholine Muscarinic M1 Receptor: Measurement of IP-One Response (AID 944); also: nearly all actives have a fitted effect of over 75% in size; also: potency is read from the fitted curve at half-maximal effect
# Chain of Muscarinic acetylcholine receptor M1 (Rattus norvegicus) (P08482 whole entry, looked up): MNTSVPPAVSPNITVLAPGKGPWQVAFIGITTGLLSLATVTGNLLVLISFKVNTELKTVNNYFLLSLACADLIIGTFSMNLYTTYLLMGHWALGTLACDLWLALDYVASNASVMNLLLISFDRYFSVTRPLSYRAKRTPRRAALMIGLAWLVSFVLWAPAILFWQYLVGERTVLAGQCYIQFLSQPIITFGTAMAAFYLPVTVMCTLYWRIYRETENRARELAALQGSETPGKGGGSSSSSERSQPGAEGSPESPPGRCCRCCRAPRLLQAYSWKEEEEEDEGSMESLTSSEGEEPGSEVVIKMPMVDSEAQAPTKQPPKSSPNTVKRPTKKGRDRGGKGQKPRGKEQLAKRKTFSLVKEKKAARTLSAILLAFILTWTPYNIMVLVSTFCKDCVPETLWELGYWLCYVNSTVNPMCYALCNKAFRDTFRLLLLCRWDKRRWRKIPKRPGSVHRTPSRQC
# Summary of the method: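 Antagonist mode with rat M1 receptor transfected into CHO cells. Compound is added first for 10 min, carbachol at its EC80 follows for 30 min, and lysis reagents then allow TR-FRET detection of accumulated IP1.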
# [14] = molecular target: Pyruvate kinase PKM (Homo sapiens) (UniProt P14618); assay: qHTS Assay for Activators of Human Muscle Pyruvate Kinase (AID 954; active = well fitted curve in the direction sought with a large enough effect, not every such curve was filed as active)
# Chain of Pyruvate kinase PKM (Homo sapiens) (P14618 whole entry, looked up): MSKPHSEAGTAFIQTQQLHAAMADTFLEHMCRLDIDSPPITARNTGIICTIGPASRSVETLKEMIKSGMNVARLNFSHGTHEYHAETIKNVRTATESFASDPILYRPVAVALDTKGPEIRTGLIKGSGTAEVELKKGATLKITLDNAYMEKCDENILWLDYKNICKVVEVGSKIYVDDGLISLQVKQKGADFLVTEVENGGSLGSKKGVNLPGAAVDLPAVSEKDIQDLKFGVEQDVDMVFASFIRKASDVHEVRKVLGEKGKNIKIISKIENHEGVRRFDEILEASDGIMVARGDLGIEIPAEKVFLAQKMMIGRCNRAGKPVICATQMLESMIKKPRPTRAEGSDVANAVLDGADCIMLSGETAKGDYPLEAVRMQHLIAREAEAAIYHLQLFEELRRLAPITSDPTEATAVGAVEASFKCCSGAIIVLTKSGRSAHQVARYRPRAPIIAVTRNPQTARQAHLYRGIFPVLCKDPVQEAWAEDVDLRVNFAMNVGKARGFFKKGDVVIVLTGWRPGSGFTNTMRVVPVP
# Summary of the method: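 Screening used highly purified human pyruvate kinase M2 under submaximal activity, with PEP at its Km and ADP below Km. After an hour at room temperature, ATP was read by luciferase luminescence.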
# [15] = molecular target: Muscarinic acetylcholine receptor M1 (Rattus norvegicus) (UniProt P08482); assay: qHTS Assay for Antagonists of Acetylcholine Muscarinic M1 Receptor: Kinetic Measurement of Intracellular Calcium Response (AID 943);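 also: Fluo-4 calcium signal as peak divided by basal fluorescence over 4 min; series mostly up to about 35 µM; nearly all actives have a fitted effect of over 75% in size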
# Summary of the method: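 Antagonism is measured as inhibition of the carbachol-evoked calcium rise in CHO cells transfected with rat M1. Cells are dye-loaded, exposed to compound for 10 min, then stimulated with 100 nM carbachol (EC80).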
# [16] = molecular target: Pyruvate kinase (Leishmania mexicana) (UniProt Q27686); assay: qHTS Validation Assay for Inhibitors of Leishmania Mexicana Pyruvate Kinase (AID 945)
# Summary of the method: (§1)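 Eight-point qHTS titrations; enzyme 0.2 nM LmPYK (E451W mutant); substrates 0.5 mM PEP, 0.1 mM ADP; 7 mM MgCl2; 1 h room temperature; PKLight luminescence normalized to neutral control.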
# [17] = molecular target: Pyruvate kinase (Leishmania mexicana) (UniProt Q27686); assay: qHTS Validation Assay for Activators of Leishmania Mexicana Pyruvate Kinase (AID 959)
# Summary of the method: as §1
smiles,measurement,setting,value
O=C1OC(c2ccc(O)cc2)(c2ccc(O)cc2)c2ccccc21,Potency,[1],inactive
same,outcome,[2],inactive
same,Potency,[3],inactive
same,Potency,[4],inactive
same,Potency,[5],15800 nM (active)
same,Potency,[6],inactive
same,Potency,[7],inactive
same,Potency,[8],inactive
same,Potency,[9],inactive
same,Potency,[10],inactive
CC(=O)Nc1c(I)cc(I)c(C(=O)O)c1I,outcome,[2],inactive
CN1CCN(C(c2ccccc2)c2ccccc2)CC1,outcome,[2],inactive
COc1cccc2c1C(=O)c1c(O)c3c(c(O)c1C2=O)C[C@@](O)(C(C)=O)C[C@@H]3O[C@H]1C[C@H](N)[C@H](O)[C@H](C)O1,Potency,[1],1580 nM (active)
same,Potency,[3],501 nM (active)
same,Potency,[11],631 nM (active)
same,Potency,[4],3980 nM (active)
same,Potency,[5],12600 nM (active)
same,Potency,[6],1000 nM (active)
same,Potency,[7],501 nM (active)
same,Potency,[8],1000 nM (active)
same,Potency,[9],398 nM (active)
same,Potency,[10],316 nM (active)
CCCCOc1ccc(OCCCN2CCOCC2)cc1,outcome,[2],inactive
CC(C)(C(=O)c1cccnc1)c1cccnc1,activation,[12],-12.9%
CCCCC(CC)CN=C(N)NC(N)=NCCCCCCN=C(N)NC(N)=NCC(CC)CCCC (stereo not given),outcome,[2],inactive
COC1=CC(=O)C[C@@H](C)[C@]12Oc1c(Cl)c(OC)cc(OC)c1C2=O,Potency,[1],inactive
same,outcome,[2],inactive
same,Potency,[3],inactive
same,Potency,[11],inactive
same,Potency,[4],inactive
same,Potency,[6],inactive
same,Potency,[7],inactive
same,Potency,[8],inactive
same,Potency,[10],inactive
CC(C)(C)CC(C)(C)c1ccc(OCCOCC[N+](C)(C)Cc2ccccc2)cc1,Potency,[1],20000 nM (active)
same,outcome,[2],inactive
same,Potency,[8],50100 nM (active)
same,Potency,[9],31600 nM (active)
same,Potency,[10],39800 nM (active)
CC(=O)O[C@]1(C(C)=O)CC[C@H]2[C@@H]3C[C@H](C)C4=CC(=O)CC[C@]4(C)[C@H]3CC[C@@]21C,Potency,[1],31600 nM (active)
same,Potency,[3],inactive
same,Potency,[11],inactive
same,Potency,[4],inactive
same,Potency,[5],inactive
same,Potency,[6],inactive
same,Potency,[7],inactive
same,Potency,[8],inactive
same,Potency,[9],inactive
CCCCOc1cc(C(=O)NCCN(CC)CC)c2ccccc2n1,outcome,[2],inactive
Oc1ccc(Cl)cc1Sc1cc(Cl)ccc1O,Potency,[3],inactive
same,Potency,[7],inactive
CCN(CC)C(=O)N1CCN(C)CC1,outcome,[2],inactive
COc1cc(NS(C)(=O)=O)ccc1Nc1c2ccccc2nc2ccccc12,Potency,[13],10000 nM (active)
same,outcome,[14],inactive
Oc1cc(O)c2c(c1)O[C@H](c1ccc(O)c(O)c1)[C@H](O)C2,outcome,[15],inactive
same,Potency,[13],inactive
same,outcome,[16],inactive
same,outcome,[14],inactive
C1CCc2nnnn2CC1,outcome,[2],inactive
same,outcome,[15],inactive
same,Potency,[13],inactive
same,outcome,[16],inactive
same,outcome,[14],inactive
CCCCc1nc(Cl)c(CO)n1Cc1ccc(-c2ccccc2-c2nn[nH]n2)cc1,outcome,[2],inactive
c1ccc(-c2ccc(C(c3ccccc3)n3ccnc3)cc2)cc1 (stereo not given),outcome,[2],inactive
Oc1ccc(Cl)c2cccnc12,outcome,[2],inactive
C/C=C(/C(=C/C)c1ccc(O)cc1)c1ccc(O)cc1,outcome,[2],inactive
O=C1OCCN1/N=C/c1ccc([N+](=O)[O-])o1,outcome,[2],inactive
"Cc1c2oc3c(C)ccc(C(=O)N[C@@H]4C(=O)N[C@H](C(C)C)C(=O)N5CCC[C@H]5C(=O)N(C)CC(=O)N(C)[C@@H](C(C)C)C(=O)O[C@@H]4C)c3nc-2c(C(=O)N[C@@H]2C(=O)N[C@H](C(C)C)C(=O)N3CCC[C@H]3C(=O)N(C)CC(=O)N(C)[C@@H](C(C)C)C(=O)O[C@@H]2C)c(N)c1=O (I: T[dV]P[Sar][NMeV] / II: T[dV]P[Sar][NMeV]; ester I:1-I:C, II:1-II:C; linker I:N-II:N via Actinocin(9to1))",Potency,[3],12.6 nM (active)
same,Potency,[5],25.1 nM (active)
same,Potency,[6],50.1 nM (active)
same,Potency,[9],5 nM (active)
OC(CCN1CCCCC1)(c1ccccc1)c1ccccc1,outcome,[2],inactive
CN1[C@@H]2CC[C@H]1CC(OC(=O)c1c[nH]c3ccccc13)C2 (stereo not given in full),outcome,[16],inactive
same,outcome,[14],inactive
N[C@@H](Cc1cnc[nH]1)C(=O)O,outcome,[15],inactive
same,Potency,[13],inactive
same,outcome,[16],inactive
same,outcome,[14],inactive
CCOc1ccc(Cc2nccc3cc(OCC)c(OCC)cc23)cc1OCC,outcome,[2],inactive
CCCCOc1ccc(C(=O)CCN2CCCCC2)cc1,outcome,[2],inactive
O=C1CCC(c2ccc(-n3ccnc3)cc2)=NN1,outcome,[15],inactive
same,Potency,[13],inactive
same,outcome,[16],inactive
same,outcome,[14],inactive
O=C(O)c1cc2cc(Cc3cccnc3)ccc2o1,outcome,[2],inactive
same,Potency,[13],inactive
same,outcome,[14],inactive
same,outcome,[17],inactive
Nc1cc(Cl)c(NC2=NCCN2)c(Cl)c1,Potency,[13],inactive
same,outcome,[16],inactive
same,outcome,[14],inactive
Cc1cc(=O)n(-c2ccccc2)n1C,outcome,[2],inactive
CN1CCC[C@@H]1c1cccnc1,outcome,[16],inactive
same,outcome,[14],inactive
CCCC1O[C@@H]2C[C@H]3[C@@H]4CCC5=CC(=O)C=C[C@]5(C)[C@H]4[C@@H](O)C[C@]3(C)[C@]2(C(=O)CO)O1 (stereo not given in full),outcome,[16],inactive
same,outcome,[14],inactive
CC(C)COC(=O)OCN1C(=O)CN(CCN2CC(=O)N(COC(=O)OCC(C)C)C(=O)C2)CC1=O,Potency,[13],inactive
same,outcome,[16],inactive
same,outcome,[14],inactive
CC(CCc1ccccc1)NCC(O)c1ccc(O)c(C(N)=O)c1 (stereo not given),outcome,[2],inactive
CCOc1ccc2nc3cc(N)ccc3c(N)c2c1,outcome,[2],inactive
COc1ccc(C2C(=O)c3ccccc3C2=O)cc1,outcome,[2],inactive
COc1ccc(CCN2CCC(Nc3nc4ccccc4n3Cc3ccc(F)cc3)CC2)cc1,outcome,[2],inactive
C[C@@H]1C(=O)NC2=Nc3cccc(Cl)c3CN21,outcome,[15],inactive
same,Potency,[13],inactive
same,outcome,[16],inactive
same,outcome,[14],inactive
CCN(CC)CCOC(=O)C(c1ccccc1)C1CCCCC1 (stereo not given),outcome,[2],inactive
C[C@]12CC[C@@H]3c4ccc(O)cc4CC[C@H]3[C@@H]1CC[C@@H]2O,outcome,[16],inactive
same,Potency,[3],inactive
same,Potency,[11],inactive
same,outcome,[14],inactive
same,Potency,[4],inactive
same,Potency,[6],inactive
same,Potency,[7],inactive
same,Potency,[8],inactive
same,Potency,[9],inactive
same,Potency,[10],inactive
CO/N=C1\CN(c2nc3c(cc2F)c(=O)c(C(=O)O)cn3C2CC2)CC1CN (stereo not given),outcome,[2],inactive
